Results filed as inconclusive are left out. Where a call stands in place of a potency, no number is given. Calls of active or inactive are those of the source. Calls come from the whole dose curve; as a rule, active = well fitted activation curve with a large enough effect; inconclusive = small, poorly fitted or top-dose-only effect; inactive = flat fitted curve, though single readings scatter.
Assay: qHTS for Inhibitors of Cell Surface uPA Generation: Confirmatory Assay for Cherry-picked Compounds
Procedure, shortened: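 RAW 264.7 cells at 4000/well, incubated overnight, then treated with compounds. After 24 h at 37 C, viability was read by ATPlite luminescence. An increase in signal indicates blocked uPA-dependent LF entry.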
Potency is the fitted concentration of half-maximal effect.

With `CC(NC(=O)C1CCC(C(=O)NC(C)c2ccccc2)CC1)c1ccccc1` (stereo unspecified) the Potency was “inactive”.
In the case of `O=C(NNC(=O)C1CC(c2cccs2)=NO1)Nc1ccccc1` (stereo unspecified), the Potency is reported as “inactive”.
For `CCC(C(=O)NCc1ccc(C)cc1)c1ccccc1` (stereo unspecified), the Potency was “inactive”.
For `COc1ccc(CN2CCN(Cc3ccc(C(F)(F)F)cc3)CC2)cc1`, the Potency was “inactive”.
In the case of `O=C(Nc1ccc(NC(=O)c2ccco2)c(Cl)c1)c1ccccc1`, the Potency is reported as “inactive”.
With `O=C(CN1CCCC1)Nc1cccc(Cl)c1Cl` the Potency was “inactive”.
With `CCC(C)Nc1cc(C)nc2ncnn12` (stereo unspecified) the Potency was “inactive”.
With `CCOC(=O)C1(CC2CCCCO2)CCN(Cc2nccn2-c2cccc(C)c2)CC1` (stereo unspecified) the Potency was “inactive”.
In the case of `CCC(NC(=O)Cc1c(C)c2c(cc(C)c3c(C)c(C)oc32)oc1=O)C(=O)O` (stereo unspecified), the Potency is reported as “inactive”.
In the case of `CCOC(=O)N1CCc2c(sc3nc4n(c(=O)c23)N=C(C)CS4)C1`, the Potency is reported as “inactive”.
In the case of `Cc1cccc(C(=O)Nc2cc(=O)n(C)c(=O)n2C)c1`, the Potency is reported as “inactive”.
With `CC(C)(O)C#Cc1ccc(C(=O)N2CCCC(CCC(=O)NCc3ccccc3F)C2)cc1` (stereo unspecified) the Potency was “inactive”.
With `O=C(O)CCc1nn2c3ccccc3n(CC(=O)O)c2nc1=O` the Potency was “inactive”.
For `Cc1cc(=O)n2nc(N3CCCC(C(=O)NCc4ccc(Cl)cc4)C3)sc2n1` (stereo unspecified), the Potency was “inactive”.
In the case of `COCCN(CCOC)c1nc(-c2ccc(C)cc2)nc2ccccc12`, the Potency is reported as “inactive”.
With `CC(C)(C)S(=O)(=O)N1C[C@H]2CC/C=C\C/C(c3ccccc3)=C\2[C@@H]1CCO` the Potency was “inactive”.
For `COC(/C=C/Nc1ccc(Cl)cc1)=C(C#N)C#N`, the Potency was “inactive”.
In the case of `C=CS(=O)(=O)c1ccc(Oc2ccc(S(=O)(=O)C=C)cc2)cc1`, the Potency is reported as 58.5 µM (active).
With `Cn1c(SCC(=O)NCCc2ccccc2)ncc(C(=O)Nc2ccc(F)cc2)c1=O` the Potency was “inactive”.
With `CC(C)(C)OC(=O)N(Cc1ccccc1)Cc1ccccc1OCc1cccc(NC(=O)C2CC2)c1` the Potency was “inactive”.
With `O=C(Nc1ccc(N2CCOCC2)cc1)c1ccc(Cl)c(S(=O)(=O)N2CCCC2)c1` the Potency was “inactive”.
With `O=C(Nc1ccc(Cl)cn1)C1CCCN(c2ncnc3c2nc2n3CCCCC2)C1` (stereo unspecified) the Potency was “inactive”.
For `CCOC(=O)CN1C(=O)N[C@@H](c2ccccc2)C(C(C)=O)=C1C`, the Potency was “inactive”.
In the case of `O=C(Nc1cccc(-c2nn[nH]n2)c1)c1ccc(Cl)s1`, the Potency is reported as “inactive”.
For `CCN(c1ccc(OC)cc1)S(=O)(=O)c1ccc2c(c1)NC(=O)CS2`, the Potency was “inactive”.
With `O=c1[nH]c(SCc2cccc(Cl)c2)nc2ccccc12` the Potency was “inactive”.
In the case of `CCOC(=O)Oc1c(OC)cc(C(=O)O[C@@H]2C[C@@H]3CN4CCc5c([nH]c6cc(OC)ccc56)[C@H]4C[C@@H]3[C@H](C(=O)OC)[C@H]2OC)cc1OC`, the Potency is reported as “inactive”.
With `COc1ccc(OC)c(N2C(=O)CC(Cc3cc(C)cc(C)c3)C2=O)c1` (stereo unspecified) the Potency was “inactive”.
In the case of `O=C1N[C@@H](Cc2c[nH]c3ccccc23)C(=O)N[C@H]1Cc1ccccc1`, the Potency is reported as “inactive”.
In the case of `CN(C(=O)c1ccccc1C(=O)OCC(=O)NCc1ccccc1)C1CCCCC1`, the Potency is reported as “inactive”.
For `COc1ccc(C(=O)N2CCN(c3ccc(C(C)=O)cc3)CC2)cc1S(=O)(=O)N1CCCC1`, the Potency was “inactive”.
In the case of `CCOc1ccc(NC(=S)N2CCC(c3ccc(C)cc3)C2)cc1` (stereo unspecified), the Potency is reported as “inactive”.
For `CC(/C=C1\SC(=S)N(CCCC(=O)Nc2ccc(C(=O)O)cc2)C1=O)=C\c1ccccc1`, the Potency was “inactive”.
For `Cc1[nH]c2ccccc2c1C(=O)COC(=O)c1cccc(S(=O)(=O)N2CCCCC2)c1`, the Potency was “inactive”.
In the case of `CN(CC(=O)N(C)CC(=O)Nc1c(Cl)cccc1Cl)Cc1ccccc1F`, the Potency is reported as “inactive”.
For `Cc1[nH]c2ccccc2c1C(=O)C(C)OC(=O)c1ccccc1NCCO` (stereo unspecified), the Potency was “inactive”.
With `Cc1nc2ncccn2c1-c1csc(Nc2ccc(S(N)(=O)=O)cc2)n1` the Potency was “inactive”.
For `CCOc1ccc(N(CC(=O)Nc2ccc(CC)cc2)S(=O)(=O)c2c(C)[nH]c(=O)[nH]c2=O)cc1`, the Potency was “inactive”.
In the case of `Cc1cc(C)n2c(SCC#N)nnc2n1`, the Potency is reported as “inactive”.
With `COc1ccc(Cc2nnc(Nc3ccc(C)cc3)o2)cc1OC` the Potency was “inactive”.
For `CC(C)NC(=O)NC(=O)CN1C(=O)NC(Cc2c[nH]c3ccccc23)C1=O` (stereo unspecified), the Potency was “inactive”.
In the case of `CCOC(=O)C1CCN(S(=O)(=O)c2c[nH]c(=O)[nH]c2=O)CC1`, the Potency is reported as “inactive”.
For `CSCC[C@H](NC(=O)[C@H](Cc1ccccc1)n1c(=O)[nH]c2ccccc2c1=O)C(=O)N1CCC[C@H]1C(=O)O`, the Potency was “inactive”.
With `CCC(=O)Nc1nc(-c2cc([N+](=O)[O-])cs2)cs1` the Potency was “inactive”.
In the case of `CCN1CCN(C(c2ccccc2)c2nnnn2Cc2ccc3c(c2)OCO3)CC1` (stereo unspecified), the Potency is reported as “inactive”.
In the case of `COc1ccc(C)cc1NC(=O)CSCc1cc(=O)n2c(C)csc2n1`, the Potency is reported as “inactive”.
